Measured values published in PubChem BioAssay (NCI).
This is part of a sample that, as a whole, favours compounds with a hit. Of some 83,000 tested, about 20% had one in any assay.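 Note: values are percent growth. 100 is the growth of untreated cells, values between 100 and 0 indicate rising inhibition; between -100 and 0 indicates cell death.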 A number with no mark means an inactive call. The source made the active and inactive calls. How the source made its calls: active means growth percent below 10; inactive means the rest.

Tests used:
Assay in all cases: NCI-60 one-dose screen, 48 h (100 = growth as untreated, 0 = no growth, -100 = all killed)
Settings in all cases: 10 µM unless noted
SR leukemia = test system: SR leukemia
RPMI-8226 leukemia = test system: RPMI-8226 leukemia
OVCAR-8 ovarian = test system: OVCAR-8 ovarian
OVCAR-4 ovarian = test system: OVCAR-4 ovarian
SK-OV-3 ovarian = test system: SK-OV-3 ovarian
OVCAR-3 ovarian = test system: OVCAR-3 ovarian
HS 578T breast = test system: HS 578T breast
NCI/ADR-RES ovarian = test system: NCI/ADR-RES ovarian
BT-549 breast = test system: BT-549 breast
SW-620 colon = test system: SW-620 colon
MCF7 breast = test system: MCF7 breast
HCT-116 colon = test system: HCT-116 colon
HCC-2998 colon = test system: HCC-2998 colon
KM12 colon = test system: KM12 colon
OVCAR-5 ovarian = test system: OVCAR-5 ovarian
IGROV1 ovarian = test system: IGROV1 ovarian
T-47D breast = test system: T-47D breast
MDA-MB-435 melanoma = test system: MDA-MB-435 melanoma

| SMILES | growth (SR leukemia) | growth (RPMI-8226 leukemia) | growth (OVCAR-8 ovarian) | growth (OVCAR-4 ovarian) | growth (SK-OV-3 ovarian) | growth (OVCAR-3 ovarian) | growth (HS 578T breast) | growth (NCI/ADR-RES ovarian) | growth (BT-549 breast) | growth (SW-620 colon) | growth (MCF7 breast) | growth (HCT-116 colon) | growth (HCC-2998 colon) | growth (KM12 colon) | growth (OVCAR-5 ovarian) | growth (IGROV1 ovarian) | growth (T-47D breast) | growth (MDA-MB-435 melanoma) |
| --- | --- | --- | --- | --- | --- | --- | --- | --- | --- | --- | --- | --- | --- | --- | --- | --- | --- | --- |
| CCCCCCCCCCCCCCCCNC(=O)OC(C)C | 1.69% (active) | 80.1% | 63.8% | -39.2% (active) | 69.7% | 19.5% | 78.2% | 65.9% | 95.8% | 18.9% | 1.73% (active) | 20.8% | 57.1% | 0.501% (active) |  |  |  |  |
| CCN(CC)CCC(CNc1ccnc2cc(Cl)ccc12)c1ccc(Cl)cc1 (configuration not stated) | -13.2% (active) | -0.553% (active) | 1.27% (active) |  | -12.9% (active) | 25% | -66.8% (active) | 23.4% |  | -67.8% (active) | -70.7% (active) | -26.9% (active) | -64.8% (active) | 17.9% | 22% | 33.5% | -76% (active) | -72.2% (active) |
| O=[N+]([O-])c1ccc(C(c2ccccc2)c2ccccc2)cc1 | 90.8% | 98.1% | 107% |  |  | 98.9% | 109% | 88.8% |  | 87.5% | 84.9% | 70.4% | 92% | 90.9% | 96.6% | 84.4% | 109% | 99.5% |
| COc1cc(C2CC(c3ccc4c(c3)OCO4)=NN2C=O)cc(OC)c1OC (configuration not stated) | 33.5% | 52.8% | 53.9% | 57.7% | 24.7% | -29% (active) | 8.51% (active) | 15.5% | 40.3% | 27% | 16.8% | 20.6% | 64.2% | 23.3% |  |  |  | -25.9% (active) |
| COc1ccc2c(c1)NC1=C(C(=O)OC1)C2c1cc(OC)c2c(c1)OCO2 (configuration not stated) | 2.24% (active) | 25.1% | 20.7% | 46% | 13% | -44.9% (active) | 14% | 1.91% (active) | 32.4% | 21.2% | 17.9% | 6.69% (active) | 11.3% | 2.35% (active) |  | 24.4% | 53.8% | -14.7% (active) |
| COc1ccccc1CNCCCN1C(=O)c2ccc3c4c(ccc(c24)C1=O)C(=O)N(CCCNCCCCNCCCN)C3=O | -27.1% (active) | -9.27% (active) | 4.19% (active) | -73.8% (active) | 9.93% (active) |  | -25.1% (active) | 4.5% (active) | -22.1% (active) | -36.5% (active) | -38.4% (active) | -2.94% (active) | -39% (active) | -18.7% (active) |  | -2.75% (active) | -36.4% (active) | -13.4% (active) |
| COc1cc(NCCCCCN)c2ncccc2c1 | 70.6% | 88.8% | 100% | 86.8% | 109% |  | 113% | 109% | 113% | 99.4% | 83.2% | 89.1% | 125% | 109% |  | 98% | 96.2% | 114% |
| COc1ccc(CNCCCN2C(=O)c3ccc4c5c(ccc(c35)C2=O)C(=O)N(CCCNCCCCNCCCN)C4=O)c(OC)c1OC | 6.04% (active) | 39.7% | 4.39% (active) | -48.3% (active) | 51.7% | 3.29% (active) | 73.1% | 60.7% | 60.4% | 10.8% | -19.7% (active) | 6.94% (active) | -3.52% (active) | 21.2% |  | -4.4% (active) | -44.4% (active) | -39.1% (active) |
| CN(C)CCN1C(=O)c2ccc3c4c(ccc(c24)C1=O)C(=O)N(CCN=C=S)C3=O | -39.7% (active) | -45% (active) | -88.7% (active) | -94.3% (active) | -97% (active) | -96.5% (active) | -6.37% (active) | -57.3% (active) | -87.5% (active) | -68.1% (active) |  | -71.9% (active) | -87.4% (active) | -93% (active) |  | -64.3% (active) | -54.5% (active) | -90.9% (active) |
| COC(=O)C1CCCN1C(=O)[C@@H]1CCCN1C(=O)[C@H](Cc1c[nH]c2ccccc12)NC(=S)Nc1cc(C(F)(F)F)cc(C(F)(F)F)c1 (some centres not stated) | 0.677% (active) | 36.6% | 42.7% | 61.1% | 87.4% | 57.2% | 65.4% | 52.6% | 70.3% | 69.9% | 38.8% | 37.3% | 15% | 25.2% |  | 47.1% | 49.8% | 45% |
| Cc1ccc(S(=O)(=O)NC(=O)n2cc(-c3ccncc3)c(-c3ccc(Cl)c(O)c3)n2)cc1 | 83.3% | 99.9% | 99% |  | 101% | 146% | 107% | 104% | 106% | 131% |  | 96% |  | 118% | 114% | 112% | 108% | 82.2% |
| COc1cc(C2CC(c3ccc4c(c3)OCO4)=NN2C(C)=O)cc(OC)c1OC (configuration not stated) | 19.9% | 39.2% | 42% | 54.5% | 10.6% | -5.71% (active) | -7.69% (active) | 4% (active) | 60.7% | 26.6% | 17.4% | 30.9% | 47.8% | 30.6% |  |  |  | -49% (active) |
| COc1ccc(-c2c(-c3cc(OC)c4c(c3)OCO4)noc2N)cc1 | -7.43% (active) | 23.8% | 9.5% (active) | 34.4% | 4.02% (active) | -47.3% (active) | 28% | 13.8% | 20.7% | 21% | 14.2% | 6.02% (active) | 15.8% | 3.59% (active) |  | 14.6% | 37.3% | -38.9% (active) |
| COc1cc(C2C3=C(COC3=O)Nc3cc4c(cc32)CCC4)cc2c1OCO2 (configuration not stated) | 5.8% (active) | 23.2% | 24.5% | 43.5% |  | -47.9% (active) | 28.4% | -16.6% (active) | 23.8% | 25.4% | 19.1% | 5.73% (active) | 8.29% (active) | 3% (active) |  | 23.2% | 64% | -12.3% (active) |
| CCN(CC)CCC(CNc1c2ccc(Cl)cc2nc2ccc(OC)cc12)c1ccccc1 (configuration not stated) | -6.4% (active) | -23.6% (active) | -15.1% (active) |  | 35.3% | -30.5% (active) | -27.6% (active) | -1.8% (active) |  | -49.7% (active) | -38.6% (active) | -36% (active) | -72% (active) | -24.1% (active) | -9.48% (active) | -10.5% (active) | -58.8% (active) | -80.4% (active) |
| O=C(/C=C/c1ccccc1)c1cccc(O)c1 | 6.27% (active) | -37.8% (active) | 86.5% | 106% |  |  | 110% | 103% | 80.4% | 65.4% | 14.9% | -71.6% (active) | 102% | -29.4% (active) |  | 82% | 97.9% | 57.1% |
| COc1ccc(Nc2ncccc2C(=O)NCc2cn(Cc3cccc(Oc4ccccc4)c3)nn2)c(OC)c1 | 30.3% | 35.5% |  | 54.9% | 21.6% | -57.8% (active) | 15.3% | -10% (active) | 43% | 26.4% | 25% | 15% | -14.4% (active) | 17.9% | 51.1% | 48% | 51.6% | -24.2% (active) |
| COc1ccc2c(c1)C(c1cc(OC)c3c(c1)OCO3)C1=C(COC1=O)N2 (configuration not stated) | 6.1% (active) | 22.1% | 19% | 41.2% | 16.2% | -44% (active) | 21% | 2.82% (active) | 23.4% | 23.3% | 16.2% | 12.7% | 10.6% | 9.2% (active) |  | 28.8% | 52.4% | -13.5% (active) |
